# This is part of a sample that, as a whole, favours compounds with a hit. Of some 83,000 tested, about 20% had one in any assay.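 Values shown are percent growth following 48 h exposure of cells in 96-well plates to a single concentration of compound; below 10 was considered active.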 A number with no mark means an inactive call. Activity calls are given as the source filed them.
# What was measured:
# Assay in all cases: NCI-60 one-dose screen, 48 h (100 = growth as untreated, 0 = no growth, -100 = all killed)
# Details in all cases: 10 µM unless noted
# [1] = tested on: NCI-H23 lung
# [2] = tested on: NCI-H322M lung
# [3] = tested on: HOP-62 NSCLC
# [4] = tested on: NCI-H460 lung
# [5] = tested on: HOP-92 NSCLC
# [6] = tested on: NCI-H522 lung
# [7] = tested on: A549/ATCC NSCLC
# [8] = tested on: 786-0 renal
# [9] = tested on: COLO 205 colon
# [10] = tested on: DU-145 prostate
# [11] = tested on: K-562 leukemia
# [12] = tested on: MALME-3M melanoma
# [13] = tested on: MDA-MB-231 breast
# [14] = tested on: RXF 393 renal
# [15] = tested on: SF-268 CNS
# [16] = tested on: SF-295 CNS
# [17] = tested on: SF-539 CNS
# [18] = tested on: UACC-257 melanoma
# [19] = tested on: M14 melanoma
# [20] = tested on: HCT-15 colon
SMILES,growth [1],growth [2],growth [3],growth [4],growth [5],growth [6],growth [7],growth [8],growth [9],growth [10],growth [11],growth [12],growth [13],growth [14],growth [15],growth [16],growth [17],growth [18],growth [19],growth [20]
CCN1C(=O)N(CC)C2Nn3c(s/c(=C\c4ccccc4F)c3=O)=NC21 (stereo not given),41.8%,59.4%,59.3%,21.6%,67.5%,27.5%,31.6%,49.3%,7.99% (active),37.4%,15.9%,78.4%,35.1%,36.7%,54.9%,14.9%,11.6%,65.2%,23.3%,26.5%
O=C1OC(c2ccccc2)(c2ccccc2)c2ccsc21,113%,90.7%,117%,98.8%,87.1%,92.6%,101%,103%,121%,104%,87%,87.2%,100%,114%,97.3%,97.2%,98.9%,103%,106%,95.2%
CC1(O)COCCCCOc2c(CN)cccc2NC(=O)c2nc(cnc2N)-c2ccc(cc2)S(=O)(=O)C(C)(C)C1 (stereo not given),-66.7% (active),-1.9% (active),-25.5% (active),-61.9% (active),-5.59% (active),-40.5% (active),-52.8% (active),-58% (active),-47.9% (active),-73.4% (active),0.195% (active),-86.6% (active),-76.3% (active),-76.2% (active),-66.6% (active),-90.3% (active),-93.4% (active),-66.4% (active),-76.7% (active),-82.7% (active)
CN1CCN(Cc2ccc(C(=O)Nc3cncc(C#Cc4cnc5cccnn45)c3)cc2C(F)(F)F)CC1,47.5%,54.4%,70.9%,49.2%,34.4%,40.2%,58.5%,57.2%,39.3%,36.1%,6.75% (active),28.3%,41%,50.5%,60.3%,80.2%,32.9%,19.2%,34.4%,38.8%
NCCNc1nc2ccc(F)cc2c2c(=O)c3cc(F)ccc3sc12,70.9%,60.6%,56.5%,-54.7% (active),17.4%,30.9%,43.7%,58.6%,-52.2% (active),7.23% (active),-44.2% (active),99%,6.98% (active),52.3%,48.9%,82.3%,73.6%,79.4%,15.7%,20.9%
COc1ccccc1C(=O)O/N=C(\N)Cc1cccc2ccccc12,80.9%,97.6%,94.6%,70.7%,91%,85%,70.1%,106%,67.8%,99.1%,75.7%,23.6%,77.3%,102%,80.9%,52.2%,97.2%,73.9%,86.3%,75.7%
O=C1Nc2ccccc2/C1=C/c1ccc[nH]1,84.9%,88%,78.8%,85.9%,104%,90.9%,92.9%,96.3%,106%,101%,107%,94.5%,40.3%,80.5%,92.1%,102%,86.6%,96.6%,89.8%,42.1%
COc1ccc(C)c2sc(N(Cc3cccnc3)C(=O)c3ccc(C#N)cc3)nc12,7.42% (active),6.37% (active),7.67% (active),-24.4% (active),-3.64% (active),-22.2% (active),6.76% (active),-12.2% (active),1.84% (active),17.3%,4.61% (active),-15.2% (active),-4% (active),-31% (active),10.9%,-28.9% (active),-26% (active),-15.5% (active),4.95% (active),17.5%

# Reference: PubChem BioAssay (NCI)
